Data taken from PubChem BioAssay (Tox21).
Results filed as inconclusive are left out. Entries that show only a call come without a potency. Activity calls are given as the source filed them. Calls come from the whole dose curve; as a rule, active = well fitted cell-killing curve with a large enough effect in the repeat runs; inconclusive = weak or mixed curves, or effect the other way; inactive = no such curve, though single readings can be large or run the other way.

Test: qHTS assay to identify aromatase inhibitors - cell viability counter screen (AID 743084);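 note: cells stimulated with testosterone during compound exposure; nearly all actives have a fitted effect of over 55% in size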
Details: MCF-7 aro ERE viability, CellTiter-Fluor, 24 h; series mostly up to 70.3 µM
Potency is the fitted concentration of half-maximal effect.

SMILES	Potency
C[Se]CCC(N)C(=O)O (stereo unspecified)	inactive
O=C(CCCN1CCC(C(=O)c2ccc(F)cc2)CC1)c1ccc(F)cc1	inactive
CN1CCCC(CN2c3ccccc3Sc3ccccc32)C1 (stereo unspecified)	inactive
CC(=O)Nc1ccc(NC(=S)NC(=O)c2ccc(C(C)(C)C)cc2)cc1	inactive
Cc1cc(/C=C/c2ccc3cc(N(C)C)ccc3[n+]2C)c(C)n1-c1ccccc1	8.04 µM (active)
C[C@]12CC[C@@H]3c4ccc(O)cc4CC[C@H]3[C@@H]1CC[C@@H]2OP(=O)(O)O	inactive
CC1(C)[C@@H]2CC[C@@]1(C)[C@H](OC(=O)CSC#N)C2	inactive
COCC(=O)Nc1cc(Sc2ccccc2)ccc1N=C(NC(=O)OC)NC(=O)OC	inactive
C=C[C@]1(C)C[C@@H](OC(=O)CSC(C)(C)CNC(=O)[C@H](N)C(C)C)[C@]2(C)[C@H](C)CC[C@]3(CCC(=O)[C@H]32)[C@@H](C)[C@@H]1O	2.98 µM (active)
CN(C)CC/C=C1/c2ccccc2CSc2ccccc21	inactive
CN1[C@@H]2CC[C@H]1CC(OC(c1ccccc1)c1ccccc1)C2 (stereo partly specified)	inactive
S=C1SCN(Cc2ccccc2)CN1Cc1ccccc1	inactive
Cc1nc(NS(=O)(=O)c2ccc(N)cc2)nc(C)c1Br	inactive
CN(C)CCCN1c2ccccc2C(C)(C)c2ccccc21	inactive
C[C@]12C=CC(=O)N[C@@H]1CC[C@@H]1[C@@H]2CC[C@]2(C)[C@@H](C(=O)Nc3cc(C(F)(F)F)ccc3C(F)(F)F)CC[C@@H]12	inactive
CC1(C)S[C@@H]2[C@H](NC(=O)C(C(=O)O)c3ccsc3)C(=O)N2[C@H]1C(=O)O (stereo partly specified)	inactive
